Results from PubChem BioAssay (NCI).
The panel holds about 83,000 compounds, 20% with a hit somewhere; the sample as a whole holds those more often.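 Assay: single dose, 48 h. Readout: percent growth (0 = no net growth; negative = cell death). Active: <10.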 Activity calls are given as the source filed them.

Tests used:
Experiment in all cases: NCI-60 one-dose screen, 48 h (100 = growth as untreated, 0 = no growth, -100 = all killed)
Settings in all cases: 10 µM unless noted
SK-MEL-2 melanoma = system: SK-MEL-2 melanoma
EKVX NSCLC = system: EKVX NSCLC
SN12C renal = system: SN12C renal
UO-31 renal = system: UO-31 renal
TK-10 renal = system: TK-10 renal
ACHN renal = system: ACHN renal
CAKI-1 renal = system: CAKI-1 renal
A498 renal = system: A498 renal
CCRF-CEM leukemia = system: CCRF-CEM leukemia
MOLT-4 leukemia = system: MOLT-4 leukemia

Measured: growth

CCOC(=O)c1ccc(NC(=O)c2nc(-c3cc(OC)c(OC)c(OC)c3)n(-c3ccc(Cl)cc3)n2)cc1
inactive: SK-MEL-2 melanoma 85.9% | EKVX NSCLC 94% | SN12C renal 85.2% | UO-31 renal 58.8% | TK-10 renal 93.3% | ACHN renal 94.1% | CAKI-1 renal 80.7% | A498 renal 86% | CCRF-CEM leukemia 90% | MOLT-4 leukemia 81.8%

C=C(C)[C@@H]1CC[C@]2(C(=O)O)CC[C@]3(C)[C@H](CC[C@@H]4[C@@]5(C)CCC(NC(=O)c6cccc(OC(C)=O)c6OC(C)=O)C(C)(C)[C@@H]5CC[C@]43C)[C@@H]12 (stereo not given in full)
inactive: SK-MEL-2 melanoma 14.9% | SN12C renal 12.5% | TK-10 renal 19.7% | CCRF-CEM leukemia 10.4%
active: EKVX NSCLC 2.51% | UO-31 renal -39% | ACHN renal 3.98% | CAKI-1 renal 3.74% | A498 renal -21.9% | MOLT-4 leukemia 8.43%

N#Cc1c(-c2ccc(Cl)cc2)nc(NN2C(=O)c3ccccc3C2=O)nc1N1CCOCC1
inactive: SK-MEL-2 melanoma 110% | EKVX NSCLC 103% | SN12C renal 99.9% | UO-31 renal 84.4% | TK-10 renal 100% | ACHN renal 104% | CAKI-1 renal 90.4% | A498 renal 94.7% | CCRF-CEM leukemia 103% | MOLT-4 leukemia 97.8%

O=C(Nc1ccccc1)Nc1ncnc2c1ncn2-c1ccc(Cl)cc1
inactive: SK-MEL-2 melanoma 107% | EKVX NSCLC 86.7% | SN12C renal 63.1% | UO-31 renal 70.3% | TK-10 renal 58.9% | ACHN renal 69.5% | CAKI-1 renal 93.9% | A498 renal 91% | CCRF-CEM leukemia 94.2% | MOLT-4 leukemia 84.2%

C=C(C)[C@@H]1CC[C@]2(C(=O)N3CCOCC3)CC[C@]3(C)[C@H](CC[C@@H]4[C@@]5(C)C/C(=C/c6ccncc6)C(=O)C(C)(C)[C@@H]5CC[C@]43C)[C@@H]12
inactive: SK-MEL-2 melanoma 72.2% | EKVX NSCLC 60.8% | SN12C renal 62.6% | UO-31 renal 52.6% | TK-10 renal 91% | ACHN renal 58.4% | CAKI-1 renal 56.8% | A498 renal 68.9% | CCRF-CEM leukemia 31.7% | MOLT-4 leukemia 30.3%

CS(=O)(=O)Nc1cc(-c2ccc3ncnc(Nc4ccc5c(cnn5Cc5ccc(F)cc5)c4)c3c2)cnc1Cl
active: SK-MEL-2 melanoma 3.86% | A498 renal -23.2%
inactive: EKVX NSCLC 62.5% | SN12C renal 35.6% | UO-31 renal 46.5% | TK-10 renal 38.3% | ACHN renal 70.6% | CAKI-1 renal 25.7% | CCRF-CEM leukemia 31.2% | MOLT-4 leukemia 21.2%

O=C(c1nn(-c2ccccc2)c2c1CC(NCc1ccc(F)cc1)CC2)N1CCCCC1 (stereo not given)
inactive: SK-MEL-2 melanoma 103% | EKVX NSCLC 97.6% | SN12C renal 105% | UO-31 renal 74.2% | TK-10 renal 92.5% | ACHN renal 104% | CAKI-1 renal 85% | A498 renal 120% | CCRF-CEM leukemia 108% | MOLT-4 leukemia 73.5%

Cn1ccnc1C(=O)/C=C/c1ccc(C(=O)Nc2ccccc2O)cc1
inactive: SK-MEL-2 melanoma 78% | EKVX NSCLC 56.5% | SN12C renal 12.6% | UO-31 renal 33.3% | TK-10 renal 107% | ACHN renal 10.5% | CAKI-1 renal 26.8% | A498 renal 55.7% | MOLT-4 leukemia 17%
active: CCRF-CEM leukemia -9.45%

CCOC(=O)c1cc2c(n1Cc1cc(OC)c(OC)c(OC)c1)-c1nc(N)sc1CCC2
inactive: SK-MEL-2 melanoma 32.6% | EKVX NSCLC 65.6% | SN12C renal 88.5% | UO-31 renal 57% | TK-10 renal 74.4% | ACHN renal 77.2% | CAKI-1 renal 55.9% | CCRF-CEM leukemia 41.1% | MOLT-4 leukemia 66.7%
active: A498 renal 7.34%

Oc1c(Br)cc(Br)c2ccc(Cn3cc(-c4ccc(C(F)(F)F)cc4)nn3)nc12
inactive: SK-MEL-2 melanoma 90.9% | EKVX NSCLC 83.6% | SN12C renal 71% | UO-31 renal 63.5% | TK-10 renal 99.1% | ACHN renal 26.4% | CAKI-1 renal 13.2% | A498 renal 96.8% | MOLT-4 leukemia 11.3%
active: CCRF-CEM leukemia 2.97%

CCOC(=O)n1cc(-c2nonc2-c2cn(C(=O)OCC)c3ccc(Br)cc23)c2ccccc21
inactive: SK-MEL-2 melanoma 87.5% | EKVX NSCLC 73.3% | SN12C renal 88.1% | UO-31 renal 46.9% | TK-10 renal 90.8% | ACHN renal 64.5% | CAKI-1 renal 60.1% | A498 renal 82.3% | CCRF-CEM leukemia 87.7% | MOLT-4 leukemia 72.2%

[O-]/[N+](=C\c1ccc(-n2cc(Cc3ccccc3Cc3cn(-c4ccc(/C=[N+](/[O-])c5ccccc5)cc4)nn3)nn2)cc1)c1ccccc1
inactive: SK-MEL-2 melanoma 111% | EKVX NSCLC 96.8% | SN12C renal 101% | UO-31 renal 93.3% | TK-10 renal 121% | ACHN renal 103% | CAKI-1 renal 98.8% | A498 renal 83.3% | CCRF-CEM leukemia 103% | MOLT-4 leukemia 89.5%

CCOc1nc(-c2ccccc2)cc2c(O)c(C(=O)N/N=C/c3ccccc3)[nH]c(=O)c12
inactive: SK-MEL-2 melanoma 36.5% | EKVX NSCLC 96.1% | SN12C renal 110% | UO-31 renal 93.2% | TK-10 renal 151% | ACHN renal 107% | CAKI-1 renal 104% | A498 renal 91.3% | CCRF-CEM leukemia 106% | MOLT-4 leukemia 79.7%

COc1ccc(-c2nc3cc(C(=O)NCc4ccccc4)ccc3n2C2CCCCC2)cc1
inactive: SK-MEL-2 melanoma 91.3% | EKVX NSCLC 46.4% | SN12C renal 94.6% | UO-31 renal 61.6% | TK-10 renal 90.9% | ACHN renal 74.3% | CAKI-1 renal 70.5% | A498 renal 82.4% | CCRF-CEM leukemia 76.8% | MOLT-4 leukemia 66.6%

COC(CC(F)F)c1cn(S(=O)(=O)c2ccc(C)cc2)c2ccccc12 (stereo not given)
inactive: SK-MEL-2 melanoma 41.3% | EKVX NSCLC 48.3% | SN12C renal 43.3% | UO-31 renal 33.8% | TK-10 renal 59.3% | ACHN renal 51% | CAKI-1 renal 37.4% | A498 renal 42.3% | CCRF-CEM leukemia 11.1% | MOLT-4 leukemia 22.3%

COc1ccc(-c2cc(-c3cccnc3)nc3sc4c(=O)[nH]c(-c5ccc(Cl)cc5)nc4c23)cc1OC
inactive: SK-MEL-2 melanoma 95.7% | EKVX NSCLC 90% | SN12C renal 89.5% | UO-31 renal 78.1% | TK-10 renal 104% | ACHN renal 93.4% | CAKI-1 renal 86.4% | A498 renal 91.2% | CCRF-CEM leukemia 80.3% | MOLT-4 leukemia 37.6%

O=C1c2c(c3c4ccccc4[nH]c3c3ccc4ccccc4c23)C(=O)N1CCN1CCOCC1
inactive: SK-MEL-2 melanoma 69.9% | EKVX NSCLC 61.8% | SN12C renal 30.2% | UO-31 renal 27.6% | TK-10 renal 71.2% | ACHN renal 15.3% | CAKI-1 renal 32.8% | A498 renal 61.4% | CCRF-CEM leukemia 10.9%
active: MOLT-4 leukemia 6.38%

COc1ccc(/C=N\Nc2nc(SCCC(C)C)nc(-c3ccc(OC)cc3)c2C#N)cc1
inactive: SK-MEL-2 melanoma 103% | EKVX NSCLC 44.8% | SN12C renal 32.2% | TK-10 renal 11.2% | CAKI-1 renal 17% | A498 renal 98.5% | CCRF-CEM leukemia 31.4% | MOLT-4 leukemia 65.1%
active: UO-31 renal -41.4% | ACHN renal -41.5%

O=C1c2ccccc2-c2c1c1c(=O)[nH]c3ccccc3c1n2Cc1ccccc1
inactive: SK-MEL-2 melanoma 75.2% | EKVX NSCLC 51.9% | SN12C renal 69.9% | UO-31 renal 78.3% | TK-10 renal 75.7% | ACHN renal 46.6% | CCRF-CEM leukemia 87.4% | MOLT-4 leukemia 64.9%
active: CAKI-1 renal 2.5% | A498 renal 0.459%

N#CC1=C(N)Oc2c(ccc3ccccc23)C1c1ccccc1 (stereo not given)
active: CCRF-CEM leukemia 9.24%
inactive: SK-MEL-2 melanoma 43.1% | EKVX NSCLC 41.9% | SN12C renal 32.5% | UO-31 renal 39.3% | TK-10 renal 46.8% | ACHN renal 31.2% | CAKI-1 renal 18.1% | A498 renal 33.7% | MOLT-4 leukemia 14.6%

O=C1NC(=C(Cl)Cl)/C(=N\S(=O)(=O)NCc2ccccc2)N1
inactive: SK-MEL-2 melanoma 103% | EKVX NSCLC 118% | SN12C renal 90.7% | UO-31 renal 94.1% | TK-10 renal 107% | ACHN renal 110% | CAKI-1 renal 101% | A498 renal 104% | CCRF-CEM leukemia 75% | MOLT-4 leukemia 85.5%

C[PH+](c1nc2ccccc2nc1[PH+](C)C(C)(C)C)C(C)(C)C.C[PH+](c1nc2ccccc2nc1[PH+](C)C(C)(C)C)C(C)(C)C.[Au+].[Cl-] (stereo not given)
inactive: CCRF-CEM leukemia 12.2%
active: SK-MEL-2 melanoma -76.6% | EKVX NSCLC -82.5% | SN12C renal -59.1% | UO-31 renal -90.9% | TK-10 renal -91.6% | ACHN renal -97.1% | CAKI-1 renal -93.4% | A498 renal -99.1% | MOLT-4 leukemia 8.3%

CCc1ncnc2c1ccn2C(C)c1ccc(OC)c(F)c1 (stereo not given)
inactive: SK-MEL-2 melanoma 34.3% | EKVX NSCLC 51.9% | SN12C renal 67% | UO-31 renal 60.1% | TK-10 renal 58.8% | ACHN renal 75.4% | CAKI-1 renal 40.5% | A498 renal 46.3% | CCRF-CEM leukemia 42.4% | MOLT-4 leukemia 32.7%

CC1(C)COB(OCC(C)(C)COB2OCC(C)(C)CO2)OC1
inactive: SK-MEL-2 melanoma 113% | EKVX NSCLC 104% | SN12C renal 104% | UO-31 renal 87.7% | TK-10 renal 102% | ACHN renal 108% | CAKI-1 renal 102% | A498 renal 100% | CCRF-CEM leukemia 101% | MOLT-4 leukemia 108%

NC(N)=NCCCCCNc1noc(Cc2c[nH]c3cc(Br)ccc23)n1
inactive: SK-MEL-2 melanoma 87.7% | EKVX NSCLC 69.6% | SN12C renal 44.7% | UO-31 renal 80.2% | TK-10 renal 75.4% | ACHN renal 92.6% | CAKI-1 renal 82.4% | A498 renal 94% | CCRF-CEM leukemia 97.8% | MOLT-4 leukemia 60.2%

Cn1c(I)c(C#CCO[Si](C)(C)C(C)(C)C)c(=O)[nH]c1=O
inactive: SK-MEL-2 melanoma 69.2% | EKVX NSCLC 105% | SN12C renal 114% | UO-31 renal 25.3% | TK-10 renal 92.7% | ACHN renal 99.7% | CAKI-1 renal 103% | A498 renal 94.5%
active: CCRF-CEM leukemia 5.42% | MOLT-4 leukemia -22.9%
